PubChem BioAssay (Tox21)
Inconclusive results are not listed. Calls of active or inactive are those of the source. Unless noted, calls follow the shape of the dose curve; as a rule, active = well fitted curve in the direction sought with a large enough effect in the repeat runs; inconclusive = weak or mixed curves; inactive = no such curve, though single readings can be large; an effect the other way counts as inactive or inconclusive.

What was measured:
[1] = qHTS assay to identify small molecule agonists of the estrogen receptor alpha (ER-alpha) signaling pathway in the presence of an antagonist - cell viability counter screen (AID 1259386);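 also: series mostly up to about 92 µM; cells exposed to compounds for 22 h at 37 °C before the viability read; nearly all actives have a fitted effect of over 30% in size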
In short: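 Viability counter screen using VM7Luc4E2 (full-length ER-alpha, four ERE-luciferase). The cells were treated with compounds alongside ICI-182,780 10.0nM for 22hr, and live-cell protease fluorescence was quantified with CellTiter-Fluor.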

[2] = target: Progesterone receptor (Homo sapiens) (UniProt P06401); assay: qHTS assay to identify small molecule agonists of the progesterone receptor (PR) signaling pathway (AID 1346784; calls by dose curve; also: nearly all actives have a fitted effect of over 30% in size)
In short: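 PR-UAS-bla HEK 293T cells carrying a UAS-driven beta-lactamase reporter were seeded in medium with 2% charcoal-stripped FBS, preincubated 6 hr at 37C, then exposed to compounds in DMSO for 16 hr; agonism was read by LiveBLAzer B/G FRET fluorescence.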

[3] = qHTS assay to identify small molecule antagonists of the progesterone receptor (PR) signaling pathway - cell viability counter screen (AID 1346798); also: nearly all actives have a fitted effect of over 50% in size; also: potency is read from the fitted curve at half-maximal effect; as to activity change, negative = cytotoxicity: series mostly up to about 92 µM
In short: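 PR-UAS-bla HEK293T cells in medium with 2% charcoal-stripped FBS were treated with compounds plus R5020 for 16 hr at 37C. Cell viability was then read by CellTiter-Glo luminescence after 30 min at room temperature in the same wells.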

[4] = qHTS assay to identify small molecule agonists of the progesterone receptor (PR) signaling pathway - cell viability counter screen (AID 1346799; calls by dose curve; also: nearly all actives have a fitted effect of over 45% in size; also: potency is read from the fitted curve at half-maximal effect)
In short: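 PR-UAS-bla HEK293T cells, 3,000 per well in medium with 2% charcoal-stripped FBS, were preincubated 6 hr at 37C, then exposed to compounds for 16 hr; viability was read as CellTiter-Glo luminescence after 30 min at room temperature.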

[5] = qHTS assay to identify small molecule antagonists of the TGF-beta/Smad signaling pathway - cell viability counter screen (AID 1346824); also: nearly all actives have a fitted effect of over 50% in size
In short: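 SBE-bla HEK 293T cells were plated overnight at 37 C, then given compounds in DMSO plus TGF-beta1 (added as 0.25 ng/mL solution) for 5 hr. After the bla read, CellTiter-Glo was added to the same wells and luminescence read after 30 min at room temperature.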

[6] = qHTS assay to identify small molecule agonists of the TGF-beta/Smad signaling pathway - cell viability counter screen (AID 1346829); also: top concentration of the series differs between compounds; nearly all actives have a fitted effect of over 45% in size
In short: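 HEK 293T SBE-bla line, 5 hr compound exposure at 37 C, multiplexed CellTiter-Glo viability read by luminescence.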

[7] = qHTS assay to identify small molecule agonists of the TGF-beta/Smad signaling pathway (AID 1346859; active = well fitted activation curve with a large enough effect in the signal ratio in the repeat runs, not every such curve was filed as active; the % refers to the signal ratio; also: series mostly up to about 77 µM)
In short: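 HEK 293T cells stably carrying a beta-lactamase reporter driven by the Smad binding element were seeded overnight, exposed to DMSO-dissolved compounds for 5 hr at 37 C, 5% CO2, then loaded with FRET substrate for 2 hr at room temperature.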

[8] = target: Thyrotropin-releasing hormone receptor (Homo sapiens) (UniProt P34981); assay: qHTS assay to identify small molecule antagonists of the thyrotropin-releasing hormone receptor (TRHR) signaling pathway (AID 1346877; active = well fitted inhibition curve with a large enough effect in the repeat runs, not every such curve was filed as active; also: series mostly up to about 51 µM)
In short: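 Following an 18 h incubation at 37 °C and a 2 h calcium dye load, TRHR-HEK293 cells were exposed to compound (5 min, room temperature) and challenged with TRH, 1 nM final.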

[9] = target: Thyrotropin-releasing hormone receptor (Homo sapiens) (UniProt P34981); assay: qHTS assay to identify small molecule agonists of the thyrotropin-releasing hormone receptor (TRHR) signaling pathway (AID 1346891; calls by dose curve; also: series mostly up to about 58 µM)
In short: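 TRHR-expressing HEK293 cells were plated 18 h at 37 °C/5% CO2, loaded with calcium dye 2 h at 37 °C, then given compound in DMSO; fluorescence was read kinetically for 3 min at 1 s intervals.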

[10] = target: Progesterone receptor (Homo sapiens) (UniProt P06401); assay: qHTS assay to identify small molecule antagonists of the progesterone receptor (PR) signaling pathway (AID 1346795; active = well fitted inhibition curve with a large enough effect in the signal ratio in the repeat runs, not every such curve was filed as active; the % refers to the signal ratio)
In short: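 PR-UAS-bla HEK293T cells carrying a UAS-driven beta-lactamase reporter were plated in medium with 2% charcoal-stripped FBS and rested 6 hr at 37C. Compounds were added with 1 nM R5020 (final) for 16 hr, then FRET substrate loaded 2 hr at room temperature.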
% is scaled to controls: 0 for no effect and ±100 for the full control effect.

Sequence of Thyrotropin-releasing hormone receptor (Homo sapiens) (P34981 whole entry, looked up): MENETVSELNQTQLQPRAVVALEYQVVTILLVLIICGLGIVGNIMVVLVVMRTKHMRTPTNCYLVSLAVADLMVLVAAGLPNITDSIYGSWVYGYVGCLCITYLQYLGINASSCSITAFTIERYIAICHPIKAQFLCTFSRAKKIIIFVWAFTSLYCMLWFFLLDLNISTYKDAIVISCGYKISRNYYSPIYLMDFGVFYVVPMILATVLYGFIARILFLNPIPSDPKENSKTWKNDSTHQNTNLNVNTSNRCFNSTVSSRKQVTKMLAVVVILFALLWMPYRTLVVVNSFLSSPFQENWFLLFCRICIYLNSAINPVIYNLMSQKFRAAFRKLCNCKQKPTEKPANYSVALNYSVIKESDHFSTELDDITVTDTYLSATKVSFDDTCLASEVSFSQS
Sequence of Progesterone receptor (Homo sapiens) (P06401 whole entry, looked up): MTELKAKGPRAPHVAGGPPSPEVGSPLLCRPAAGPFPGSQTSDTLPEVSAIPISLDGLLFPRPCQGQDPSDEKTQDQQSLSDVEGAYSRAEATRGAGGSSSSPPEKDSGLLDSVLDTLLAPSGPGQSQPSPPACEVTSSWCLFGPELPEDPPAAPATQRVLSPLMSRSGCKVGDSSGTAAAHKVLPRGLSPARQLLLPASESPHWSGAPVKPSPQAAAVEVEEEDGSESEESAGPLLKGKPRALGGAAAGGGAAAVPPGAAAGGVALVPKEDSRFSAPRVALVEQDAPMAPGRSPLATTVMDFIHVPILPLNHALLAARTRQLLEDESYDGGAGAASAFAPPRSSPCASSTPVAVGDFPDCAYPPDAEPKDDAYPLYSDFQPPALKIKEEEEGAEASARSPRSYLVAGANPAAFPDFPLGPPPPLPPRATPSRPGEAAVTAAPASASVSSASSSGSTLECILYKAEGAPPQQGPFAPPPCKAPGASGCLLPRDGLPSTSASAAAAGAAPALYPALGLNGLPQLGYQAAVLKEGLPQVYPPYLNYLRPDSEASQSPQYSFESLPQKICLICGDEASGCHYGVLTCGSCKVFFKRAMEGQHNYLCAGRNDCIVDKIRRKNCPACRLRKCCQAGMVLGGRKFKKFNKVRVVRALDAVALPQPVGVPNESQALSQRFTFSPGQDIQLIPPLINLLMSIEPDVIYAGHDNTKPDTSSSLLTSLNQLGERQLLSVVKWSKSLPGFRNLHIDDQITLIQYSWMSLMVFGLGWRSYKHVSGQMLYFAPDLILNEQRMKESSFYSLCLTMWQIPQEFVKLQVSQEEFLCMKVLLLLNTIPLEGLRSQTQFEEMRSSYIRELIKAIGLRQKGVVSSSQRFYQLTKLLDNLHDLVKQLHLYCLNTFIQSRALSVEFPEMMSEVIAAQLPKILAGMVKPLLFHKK

O=C(c1ccccc1)C1(O)CCCCC1
inactive: Potency [1] | Potency [2] | Potency [3] | Potency [4] | outcome [5] | outcome [6] | outcome [7] | outcome [8] | Potency [9]

CCN(Cc1ccccc1)c1ccccc1
active: Potency [4] 67.8 µM
inactive: Potency [1] | Potency [10] | outcome [5] | outcome [6] | outcome [7] | outcome [8] | Potency [9]

CCCCc1ccc2c(n1)[C@@H](c1ccc(OC)cc1C[C@H](C)C(=O)O)[C@H](C(=O)O)[C@H]2c1ccc2c(c1)OCO2
inactive: Potency [1] | Potency [2] | Potency [4] | outcome [5] | outcome [6] | outcome [7]

CNC(=O)Nc1ccc(Cl)c(Cl)c1
inactive: Potency [1] | Potency [2] | Potency [3] | Potency [4] | outcome [6] | outcome [7] | outcome [8] | Potency [9]

C[N+](C)(CCOc1ccccc1)Cc1cccs1
inactive: Potency [1] | Potency [3] | Potency [4] | outcome [5] | outcome [6] | outcome [8] | Potency [9]

Cc1ccc(-c2ncc(Cl)cc2-c2ccc(S(C)(=O)=O)cc2)cn1
inactive: Potency [1] | Potency [10] | Potency [3] | outcome [5] | outcome [6] | outcome [7] | outcome [8] | Potency [9]

COc1cc(C)nc(-n2nc(C)cc2OC)n1
active: Potency [3] 11.9 µM | Potency [4] 8.41 µM
inactive: Potency [1] | outcome [5] | outcome [6] | outcome [7]

O=Cc1cccc(Br)c1
inactive: Potency [1] | Potency [2] | Potency [3] | Potency [4] | outcome [5] | outcome [6] | outcome [7] | outcome [8] | Potency [9]

CC(C)(C)C(=O)c1ccccc1
inactive: Potency [2] | Potency [10] | Potency [3] | Potency [4] | outcome [5] | outcome [6] | outcome [7]

CCOC(=O)CCC(=O)OCC
inactive: Potency [1] | Potency [3] | Potency [4] | outcome [5] | outcome [6] | outcome [7] | outcome [8] | Potency [9]

CO/N=C(\C(=O)N[C@@H]1C(=O)N2C(C(=O)O)=C(CSc3nc(=O)c(O)nn3C)CS[C@H]12)c1csc(N)n1
inactive: Potency [1] | Potency [2] | Potency [4] | outcome [5] | outcome [6] | outcome [7] | outcome [8] | Potency [9]

CC(=O)N1C[C@H](O)C[C@H]1C(=O)O
inactive: Potency [1] | Potency [2] | Potency [3] | Potency [4] | outcome [5] | outcome [6] | outcome [7] | outcome [8] | Potency [9]

CC1=CCC(O)(C(C)C)CC1 (configuration not stated)
inactive: Potency [1] | Potency [2] | Potency [3] | Potency [4] | outcome [5] | outcome [6] | outcome [7] | outcome [8] | Potency [9]

NO
inactive: Potency [1] | Potency [3] | Potency [4] | outcome [5] | outcome [6] | outcome [7]

C[C@@H]1C[C@H]2[C@@H]3C[C@H](F)C4=CC(=O)C(Cl)=C[C@]4(C)[C@@]3(F)[C@@H](O)C[C@]2(C)[C@@]1(O)C(=O)CO
inactive: Potency [1] | Potency [3] | outcome [6] | outcome [7] | outcome [8] | Potency [9]

CC(C)c1ccc2ncccc2c1
inactive: Potency [1] | Potency [2] | Potency [3] | Potency [4] | outcome [5] | outcome [6] | outcome [7]

CCCCCCCCCCOc1cc2c(=O)c(C(=O)OCC)c[nH]c2cc1OCC
inactive: activity change, negative = cytotoxicity [1] -3.47% [at 8.39 µM] | activity change, negative = inhibition [10] -0.779% [at 8.39 µM] | activity change, negative = cytotoxicity [3] 1.18% [at 8.39 µM] | activity change, negative = cytotoxicity [4] -5.75% [at 8.39 µM] | viability change, negative = cytotoxic [5] 0.981% [at 6.97 µM] | activity change, negative = cytotoxicity [6] 0.83% [at 6.97 µM] | activation [7] 0.379% [at 6.97 µM] | activity, negative = inhibition [8] 0.403% [at 4.65 µM] | activation [9] 0.481% [at 5.23 µM]

CN(C)CCCN(C)CCCN(C)C
inactive: Potency [1] | Potency [2] | Potency [4] | outcome [5] | outcome [6] | outcome [7] | outcome [8] | Potency [9]

FB(F)F
inactive: Potency [2] | Potency [10] | Potency [3] | Potency [4] | outcome [5] | outcome [6] | outcome [7] | outcome [8] | Potency [9]

CCN(C=O)CC
inactive: outcome [5] | outcome [6] | outcome [7] | outcome [8] | Potency [9]
active: Potency [4] 49.8 µM

NC(=O)NC1N=C([O][Al])NC1=O (configuration not stated)
inactive: Potency [2] | Potency [10] | Potency [4] | outcome [5] | outcome [7] | outcome [8] | Potency [9]

CN(C)CCCCCCN(C)C
inactive: Potency [2] | Potency [10] | Potency [3] | Potency [4] | outcome [5] | outcome [6] | outcome [7] | outcome [8] | Potency [9]

COc1cc(C(=O)NCc2ccc(OCCN(C)C)cc2)cc(OC)c1OC
inactive: Potency [2] | Potency [10] | Potency [3] | Potency [4] | outcome [5] | outcome [6] | outcome [7] | outcome [8] | Potency [9]

CCOC(=O)COC(=O)c1ccccc1C(=O)OCC
inactive: Potency [2] | Potency [10] | Potency [3] | Potency [4] | outcome [6] | outcome [8] | Potency [9]

CCCCCCCCN1CCCC1=O
inactive: Potency [2] | Potency [10] | Potency [4] | outcome [5] | outcome [6] | outcome [7] | outcome [8] | Potency [9]

Cc1ncc([C@@H](CCCCCCc2ccc3c(n2)NCCC3)CC(=O)O)cn1
inactive: Potency [2] | Potency [3] | outcome [5] | outcome [6] | outcome [7] | outcome [8] | Potency [9]

Cc1ccc(C(=O)c2ccc(CC(=O)O)n2C)cc1
inactive: Potency [2] | Potency [3] | Potency [4] | outcome [5] | outcome [6] | outcome [8] | Potency [9]
